Assay [1] can be described thus: Nuclear factor erythroid 2-related factor 2/antioxidant responsive element (Nrf2/ARE) small molecule agonists: qHTS cell viability counter screen in human keratinocytes (AID 1919968; active = well fitted curve in the direction sought with a large enough effect in the repeat runs; an effect the other way counts as inactive or inconclusive; also: nearly all actives have a fitted effect of over 55% in size). The essentials:
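After a 5 h attachment period, ARE-reporter keratinocytes were dosed with compounds in DMSO and then cultured 23 h at 37 C. Cell viability came from CellTiter-Fluor signal read after a further 1 h.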
(In general: qHTS replaces the single test concentration by a dilution series.)

The nature of assay [2]: Nuclear factor erythroid 2-related factor 2/antioxidant responsive element (Nrf2/ARE) small molecule agonists: luciferase reporter gene qHTS assay in human keratinocytes (AID 1919969). Also: nearly all actives have a fitted effect of over 35% in size. Also: potency is read from the fitted curve at half-maximal effect.
Assay [3] concerns the target Gonadotropin-releasing hormone receptor (Homo sapiens) (UniProt P30968). Description: Human gonadotropin-releasing hormone receptor (GnRHR) small molecule agonists, calcium flux assay in GnRHR-HEK293 cells (AID 1920063). Also: nearly all actives have a fitted effect of over 35% in size. A digest of the protocol: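 We seeded human GnRHR-expressing HEK293 cells for 18 hours, loaded them with calcium dye for an hour at 37 C, added test compounds, and recorded fluorescence intensity kinetically for three minutes.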
In general terms: Calcium assays in cells follow changes in intracellular calcium, usually with a dye or a luminescent sensor.

Assay [4] addresses KiSS-1 receptor (Homo sapiens) (UniProt Q969F8). Description: Human kisspeptin (KISS1R) small molecule agonists, calcium flux assay in KISS1R-HEK293 cells (AID 1920064; active = well fitted curve in the direction sought with a large enough effect in the repeat runs; an effect the other way counts as inactive or inconclusive). The essentials:
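Kinetic calcium assay, 1 s sampling over 3 min at Ex/Em 480/540, in HEK293 cells engineered with human KISS1R; compounds delivered in DMSO after 1 h dye loading.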

A short description of assay [5]: G protein-coupled receptor (GPCR) small molecule agonists, calcium flux assay: HEK293 wild type cell line counter screen (AID 1920065). The essentials: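 Calcium-sensitive dye, loaded 1 h at 37 C into cells cultured 18 h, reports compound-evoked calcium release as fluorescence (Ex/Em 480/540), measured over 3 min. Agonist mode; 15-point titrations, triplicate.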

Assay [6] can be described thus: p53 small molecule agonists, cell-based qHTS assay with human liver microsomes (AID 1963577).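 Also: p53 response element beta-lactamase reporter cells with liver microsomes plus NADPH.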 A digest of the protocol: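 p53RE-bla cells; 5 h settle, 37 C/5% CO2; cpd + HLM 0.5 mg/mL + NADPH 0.5 mg/mL (final); 16 h 37 C; LiveBLAzer 2 h RT dark; fluorescence readout.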
The nature of assay [7]: p53 small molecule agonists, cell-based qHTS assay with rat liver microsomes (AID 1963578). The essentials: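 Rat liver microsome activation: microsomes 0.5 mg/mL, NADPH 0.5 mg/mL final; p53RE-bla cells, 16 h 37 C; LiveBLAzer readout, 2 h RT dark.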
Assay [8] can be described thus: p53 small molecule agonists, cell-based qHTS assay with human liver microsomes: qHTS cell viability counter screen (AID 1963579). Also: nearly all actives have a fitted effect of over 45% in size. Also: potency is read from the fitted curve at half-maximal effect. The essentials: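 Luminescent CellTiter-Glo read-out, 30 min at room temperature, gauged cytotoxicity in p53RE-bla cells exposed 16 h at 37 C to DMSO-dissolved compounds with metabolic activation by human liver microsomes and NADPH, each 0.5 mg/mL final.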

Assay [9] is described as follows: p53 small molecule agonists, cell-based qHTS assay with rat liver microsomes: qHTS cell viability counter screen (AID 1963580). Also: nearly all actives have a fitted effect of over 45% in size. A digest of the protocol:
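p53RE-bla HCT-116 cells (4,000/well) rested 5 h at 37 C, then given Tox21 compounds in DMSO with rat liver microsomes (0.5 mg/mL final) plus NADPH (0.5 mg/mL final) for 16 h at 37 C. Viability read by CellTiter-Glo luminescence after 30 min at room temperature.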

Assay [10] can be described thus: p53 small molecule agonists, cell-based qHTS assay: qHTS cell viability counter screen (AID 1963581). Also: nearly all actives have a fitted effect of over 45% in size. Also: potency is read from the fitted curve at half-maximal effect. The essentials:
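Following 5 h attachment, HCT-116 p53RE-bla cells took up compound for 16 h at 37 C; the reporter was read with B/G FRET substrate (2 h RT), and viability then via CellTiter-Glo ATP luminescence.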

Assay [11] is described as follows: p53 small molecule agonists, cell-based qHTS assay (AID 1963582; active = well fitted activation curve with a large enough effect in the signal ratio in the repeat runs, not every such curve was filed as active; the % refers to the signal ratio). The essentials: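 In this cell-based concentration-response screen, a p53 response element drives beta-lactamase; cells received DMSO-borne compounds after 5 h culture and were incubated a further 16 h before FRET substrate development.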
For assay [12], the target named is 5-hydroxytryptamine receptor 2A (Homo sapiens) (UniProt P28223). Description: 5-hydroxytryptamine receptor 2A (HTR2A) small molecule antagonists, cell-based qHTS assay (AID 1963586). Also: nearly all actives have a fitted effect of over 45% in size. A digest of the protocol:
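Antagonist-mode intracellular calcium assay: DOI (4 nM) added after 5 min compound pre-incubation at room temperature to dye-loaded HTR2A-CHO cells. Fluorescence followed for 3 min, sampled every second.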

The target is the same in assay [13]. The assay is described as follows: 5-hydroxytryptamine receptor 2A (HTR2A) small molecule agonists, cell-based qHTS assay (AID 1963587). Also: nearly all actives have a fitted effect of over 30% in size. A digest of the protocol:
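HTR2A-CHO cells, plated 18 h at 37 C/5% CO2, dye-loaded 1 h at 37 C; compounds in DMSO added by pin tool (agonist mode). Intracellular calcium flux read as kinetic fluorescence on FDSS over 2 min at 1 s intervals.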

For assay [14], the target named is Muscarinic acetylcholine receptor M1 (Homo sapiens) (UniProt P11229). Description: Cholinergic receptor muscarinic 1 (CHRM1) small molecule antagonists, cell-based qHTS assay (AID 1963588). Also: nearly all actives have a fitted effect of over 40% in size. The essentials:
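CHRM1-CHO calcium-flux assay, antagonist mode. Cells were seeded 18 h, dye-loaded 1 h at 37 C and given compound for 5 min at RT, then acetylcholine was added at 50nM. FDSS fluorescence was read 3 min; 15 concentrations, three runs.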

Assay [15] has the same target. Description: Cholinergic receptor muscarinic 1 (CHRM1) small molecule agonists, cell-based qHTS assay (AID 1963589). Also: nearly all actives have a fitted effect of over 35% in size. A digest of the protocol:
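Measures agonist-induced intracellular calcium rise. Stable human CHRM1 CHO line, 1 h dye load at 37 C, compounds from DMSO, kinetic fluorescence read.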

The target of assay [16] is Beta-2 adrenergic receptor (Homo sapiens) (UniProt P07550). Description: Adrenergic beta2 receptor (ADRB2) small molecule antagonists, cell-based qHTS assay (AID 1963592). Also: series mostly up to about 92 µM; nearly all actives have a fitted effect of over 50% in size. A digest of the protocol: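 Cells (CHO, stable ADRB2 overexpression) incubated 18-20hr at 37C; compounds added from DMSO; agonist mix (1nM isoproterenol, 100uM IBMX, 25uM Ro-20-1724) added; 0.5hr RT; d2-cAMP and anti-cAMP-cryptate added; 1hr RT; 665/615 nm read.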
Beta-2 adrenergic receptor (Homo sapiens), sequence (P07550 whole entry, looked up): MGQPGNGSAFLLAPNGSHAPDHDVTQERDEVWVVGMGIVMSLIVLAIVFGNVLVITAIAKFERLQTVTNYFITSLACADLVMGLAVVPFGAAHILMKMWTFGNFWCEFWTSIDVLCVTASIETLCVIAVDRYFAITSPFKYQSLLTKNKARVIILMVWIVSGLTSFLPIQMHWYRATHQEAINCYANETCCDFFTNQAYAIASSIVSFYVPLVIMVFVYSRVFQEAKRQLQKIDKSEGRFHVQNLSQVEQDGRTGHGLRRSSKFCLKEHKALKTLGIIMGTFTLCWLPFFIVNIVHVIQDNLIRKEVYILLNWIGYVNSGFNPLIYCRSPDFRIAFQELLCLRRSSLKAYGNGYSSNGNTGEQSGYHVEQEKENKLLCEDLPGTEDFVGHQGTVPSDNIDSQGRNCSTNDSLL

In assay [17] the target is D(2) dopamine receptor (Homo sapiens) (UniProt P14416). The assay is described as follows: Dopamine D2 receptor (DRD2) small molecule agonists, cell-based qHTS assay (AID 1963594). Also: nearly all actives have a fitted effect of over 35% in size. The essentials: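 HEK293 cells stably expressing DRD2 were cultured 24 h at 37 C, then given Ro20-1724 (0.1 mM final) and compounds for 10 min at room temperature. NKH477 (200nM) was then added for 30 min. cAMP was read by HTRF.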
D(2) dopamine receptor (Homo sapiens), sequence (P14416 whole entry, looked up): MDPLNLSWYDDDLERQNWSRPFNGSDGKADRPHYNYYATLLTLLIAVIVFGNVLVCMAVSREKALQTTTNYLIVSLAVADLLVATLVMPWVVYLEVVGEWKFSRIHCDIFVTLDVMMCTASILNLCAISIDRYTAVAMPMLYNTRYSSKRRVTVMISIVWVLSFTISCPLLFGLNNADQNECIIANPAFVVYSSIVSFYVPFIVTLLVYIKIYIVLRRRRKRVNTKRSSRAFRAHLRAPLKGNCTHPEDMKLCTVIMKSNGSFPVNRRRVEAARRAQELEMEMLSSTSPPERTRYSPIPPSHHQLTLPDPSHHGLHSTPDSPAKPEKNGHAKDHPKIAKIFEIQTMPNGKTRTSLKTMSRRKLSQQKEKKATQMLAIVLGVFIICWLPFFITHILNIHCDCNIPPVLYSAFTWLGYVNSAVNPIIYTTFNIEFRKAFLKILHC

Assay [18] has the same target. Description: Dopamine D2 receptor (DRD2) small molecule antagonists, cell-based qHTS assay (AID 1963595; active = well fitted inhibition curve with a large enough effect in the signal ratio in the repeat runs, with a control signal flat; the % refers to the signal ratio). The essentials: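 Cells were plated and grown for 24 h at 37 °C. Ro20-1724 (0.1 mM final) went in first, then compound for 10 min. NKH477 (200 nM) with quinpirole (12 nM) followed for 30 min at RT, then HTRF detection reagents for 1 h.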
Assay [19] is described as follows: cAMP Responsive Elements (CRE) small molecule agonists, cell-based qHTS assay (AID 1963590). A digest of the protocol:
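A CRE-responsive beta-lactamase reporter in HEK 293T cells was used. Treatment ran 3 h at 37 C; detection used LiveBLAzer B/G FRET substrate for 2 h at room temperature.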

The nature of assay [20]: cAMP Responsive Elements (CRE) small molecule antagonists, cell-based qHTS assay (AID 1963591; active = well fitted inhibition curve with a large enough effect in the signal ratio in the repeat runs, not every such curve was filed as active; the % refers to the signal ratio). A digest of the protocol:
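HEK293T cells carrying a CRE-driven beta-lactamase reporter receive compound and NKH477 (0.25 uM final) for 3 h. Fluorescence from LiveBLAzer B/G FRET substrate is read after 2 h at room temperature.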

A number with no mark means an inactive call. Inconclusive results are not listed. Activity calls are given as the source filed them. Unless noted, calls follow the shape of the full dose curve.

5-hydroxytryptamine receptor 2A (Homo sapiens), sequence (P28223 whole entry, looked up): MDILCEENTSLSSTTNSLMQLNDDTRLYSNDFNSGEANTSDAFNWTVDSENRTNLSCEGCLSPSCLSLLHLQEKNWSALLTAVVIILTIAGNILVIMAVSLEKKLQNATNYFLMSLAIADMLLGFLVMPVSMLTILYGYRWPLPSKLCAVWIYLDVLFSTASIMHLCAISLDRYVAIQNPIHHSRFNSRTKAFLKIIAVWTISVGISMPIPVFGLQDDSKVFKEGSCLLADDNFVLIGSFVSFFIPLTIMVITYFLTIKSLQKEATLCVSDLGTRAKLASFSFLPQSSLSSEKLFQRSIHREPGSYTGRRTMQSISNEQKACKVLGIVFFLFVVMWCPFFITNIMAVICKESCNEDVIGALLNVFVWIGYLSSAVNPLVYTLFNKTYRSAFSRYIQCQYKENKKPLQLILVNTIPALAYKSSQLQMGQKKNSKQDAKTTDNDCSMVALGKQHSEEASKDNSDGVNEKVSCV
KiSS-1 receptor (Homo sapiens), sequence (Q969F8 whole entry, looked up): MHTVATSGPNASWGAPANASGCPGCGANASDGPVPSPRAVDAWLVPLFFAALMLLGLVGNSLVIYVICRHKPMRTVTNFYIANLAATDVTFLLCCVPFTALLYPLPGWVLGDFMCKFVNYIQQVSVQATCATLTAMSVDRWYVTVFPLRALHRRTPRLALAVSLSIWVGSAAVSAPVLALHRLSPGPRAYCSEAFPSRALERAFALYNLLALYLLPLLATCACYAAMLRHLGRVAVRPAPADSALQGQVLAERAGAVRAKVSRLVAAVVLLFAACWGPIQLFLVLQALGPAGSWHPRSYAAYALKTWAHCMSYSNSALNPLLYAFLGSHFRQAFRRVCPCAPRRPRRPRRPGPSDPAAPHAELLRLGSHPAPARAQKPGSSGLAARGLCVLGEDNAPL
Muscarinic acetylcholine receptor M1 (Homo sapiens), sequence (P11229 whole entry, looked up): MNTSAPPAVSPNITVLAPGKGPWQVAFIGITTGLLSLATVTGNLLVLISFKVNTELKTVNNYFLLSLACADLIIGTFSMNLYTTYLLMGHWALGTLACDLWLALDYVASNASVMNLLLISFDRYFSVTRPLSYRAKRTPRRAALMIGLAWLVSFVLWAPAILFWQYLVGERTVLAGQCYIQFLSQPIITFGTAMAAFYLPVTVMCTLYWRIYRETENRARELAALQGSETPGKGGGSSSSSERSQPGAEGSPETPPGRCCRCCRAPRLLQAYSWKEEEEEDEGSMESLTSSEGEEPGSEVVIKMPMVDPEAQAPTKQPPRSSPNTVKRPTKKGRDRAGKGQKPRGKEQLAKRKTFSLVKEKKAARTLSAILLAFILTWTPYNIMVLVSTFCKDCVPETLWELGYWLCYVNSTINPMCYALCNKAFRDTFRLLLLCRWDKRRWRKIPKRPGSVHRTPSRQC
Gonadotropin-releasing hormone receptor (Homo sapiens), sequence (P30968 whole entry, looked up): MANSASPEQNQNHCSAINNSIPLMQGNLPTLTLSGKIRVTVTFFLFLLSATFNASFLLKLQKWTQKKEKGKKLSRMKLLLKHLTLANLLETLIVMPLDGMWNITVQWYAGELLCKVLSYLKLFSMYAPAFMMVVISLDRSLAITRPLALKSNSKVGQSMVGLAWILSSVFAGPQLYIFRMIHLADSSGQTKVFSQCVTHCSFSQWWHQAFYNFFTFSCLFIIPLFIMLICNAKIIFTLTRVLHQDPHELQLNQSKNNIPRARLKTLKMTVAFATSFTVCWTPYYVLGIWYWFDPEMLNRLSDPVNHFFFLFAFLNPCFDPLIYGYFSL

With `C=CC(=O)OCCOC(=O)CCC(=O)O`, the Potency result in assay [1], in assay [3], in assay [6], in [7], in [8] and in assay [9] was “inactive” each time. Further, the Potency entry in assay [10], in assay [11], in assay [12], in [13], in assay [14] and in [15] was “inactive” throughout. In addition, the Potency entry in assay [16], in assay [17] and in assay [18] was “inactive” throughout. In addition, the Potency in [2] was 61.1 µM (active). Also, the outcome in [4] and in assay [5] was inactive.
As to `Nc1ccccc1O`, the Potency entry in [1], in assay [3], in assay [6], in [7], in assay [9] and in assay [11] was “inactive” each time. Further, the Potency result in assay [12], in assay [13], in [14], in [15], in assay [17] and in assay [18] was “inactive” in each case. For the same compound, the Potency was 47.9 µM (active) in assay [2], 28.5 µM (active) in [8] and 32 µM (active) in [10]. The outcome in assay [4] and in [5] was inactive.
`CCCC(C)c1ccccc1O` (stereo unspecified): the Potency result in assay [1], in assay [2], in assay [3], in assay [6], in [7] and in [8] was “inactive” throughout. Also, the Potency result in [9], in assay [10], in assay [11], in assay [12], in assay [13] and in [14] was “inactive” throughout. Moreover, the Potency result in assay [15], in assay [16], in [17] and in assay [18] was “inactive” each time. Also, the result in [4] and in assay [5] was inactive.
Turning to `c1ccc(-c2nn[nH]n2)cc1`, the Potency result in [1], in assay [2], in assay [3], in assay [6], in [7] and in assay [8] was “inactive” each time. In addition, the Potency entry in assay [9], in [10], in assay [11], in assay [12], in assay [13] and in assay [14] was “inactive” throughout. In addition, the Potency result in [19], in assay [20], in assay [16], in assay [17] and in [18] was “inactive” in each case. For the same compound, the outcome in assay [4] and in assay [5] was inactive.
With `C/C(=N\[Si](C)(C)C)O[Si](C)(C)C`, the Potency entry in assay [1], in assay [2], in assay [3], in assay [6], in assay [7] and in [8] was “inactive” each time. The Potency entry in assay [9], in assay [10], in assay [11], in [12], in assay [13] and in assay [14] was “inactive” throughout. In addition, the Potency result in assay [20], in assay [16], in assay [17] and in assay [18] was “inactive” each time. Besides, the outcome in assay [4] and in assay [5] was inactive.
For the compound `O=C(O)c1cccc(Cl)n1`, the Potency result in [1], in assay [3], in [6], in assay [7], in [9] and in assay [10] was “inactive” throughout. Also, the Potency entry in assay [11], in [12], in [13], in [14], in assay [15] and in [16] was “inactive” throughout. Besides, the Potency entry in [17] and in [18] was “inactive” throughout. In addition, the Potency in assay [2] was 68.6 µM (active); in assay [8], 40.8 µM (active). In addition, the outcome in assay [4] and in assay [5] was inactive.
`Oc1cccc2cc3cccc(O)c3c(O)c12`: the Potency result in assay [1], in assay [2], in assay [3], in assay [6], in [7] and in assay [8] was “inactive” each time. The Potency entry in assay [9], in [10], in assay [11], in [12], in [13] and in assay [14] was “inactive” throughout. In addition, the Potency result in assay [15], in assay [16], in assay [17] and in [18] was “inactive” in each case. Moreover, the outcome in assay [4] and in assay [5] was inactive.

The values above are taken from PubChem BioAssay (Tox21).
